# WRN inhibitor: qHTS for Inhibitors of WRN Helicase; Bifunctional 3'-5' exonuclease/ATP-dependent helicase WRN (Homo sapiens), Q14191; WRN helicase unwinding, fluorescent forked duplex, kinetic; Potency, µM (top dose mostly 114 µM), for inactives: top-dose activity change, negative = inhibition, actives largely listed as inhibitors; 0.46% of 360,000 active; AID 651768, 2012; also: potency is read from the fitted curve at half-maximal effect; nearly all actives have a fitted effect of over 55% in size
#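 Kinetic fluorescence helicase assay: unwinding of a quenched forked DNA duplex (100 nM final) with 2 mM ATP final raises red fluorescence (525/598 nm). Compounds sat 15 min at room temperature with 20 nM WRN beforehand.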
# PLK1 PBD inh: qHTS for Inhibitors of PLK1-PDB (polo-like kinase 1 - polo-box domain): Primary Screen; Serine/threonine-protein kinase PLK1 (Homo sapiens), P53350; Plk1 PBD binding of FITC phosphopeptide, fluorescence polarization; Potency, µM, without a hit: max response, negative = inhibition, most hits filed as inhibitors; 2.8% of 360,000 active; also: potency is read from the fitted curve at half-maximal effect; series mostly up to about 57 µM; nearly all actives have a fitted effect of over 65% in size
# USP1-UAF1 inh: Inhibitors of USP1/UAF1: Primary Screen. Ubiquitin carboxyl-terminal hydrolase 1 (Homo sapiens), O94782. recombinant USP1/UAF1, Ub-Rhodamine cleavage fluorescence. Potency, µM (doses to about 57.1 µM), for the others: at the top dose activity change, negative = inhibition, most hits filed as inhibitors. 0.23% of 390,000 active. AID 743255, 2014; also: potency is read from the fitted curve at half-maximal effect; nearly all actives have a fitted effect of over 60% in size
# Target sequence (O94782 whole entry, looked up): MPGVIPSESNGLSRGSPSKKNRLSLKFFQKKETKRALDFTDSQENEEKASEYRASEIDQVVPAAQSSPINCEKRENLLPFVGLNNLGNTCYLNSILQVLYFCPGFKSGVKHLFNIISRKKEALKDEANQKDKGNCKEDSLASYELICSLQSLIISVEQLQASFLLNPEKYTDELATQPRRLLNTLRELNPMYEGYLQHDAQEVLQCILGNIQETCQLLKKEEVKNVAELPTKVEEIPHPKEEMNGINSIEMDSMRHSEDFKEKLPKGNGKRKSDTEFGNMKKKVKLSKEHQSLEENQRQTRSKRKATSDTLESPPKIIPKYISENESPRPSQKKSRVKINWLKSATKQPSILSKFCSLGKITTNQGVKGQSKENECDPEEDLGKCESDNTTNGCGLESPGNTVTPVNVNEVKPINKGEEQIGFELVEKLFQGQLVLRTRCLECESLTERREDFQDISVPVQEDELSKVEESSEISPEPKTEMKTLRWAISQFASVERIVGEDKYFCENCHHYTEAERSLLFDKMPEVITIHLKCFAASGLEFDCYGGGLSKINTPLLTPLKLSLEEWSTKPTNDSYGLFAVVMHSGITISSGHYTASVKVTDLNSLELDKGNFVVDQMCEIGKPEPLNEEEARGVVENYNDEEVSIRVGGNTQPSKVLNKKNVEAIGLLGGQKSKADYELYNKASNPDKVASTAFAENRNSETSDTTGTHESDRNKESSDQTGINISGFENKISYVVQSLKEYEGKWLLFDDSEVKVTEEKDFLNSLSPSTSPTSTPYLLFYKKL
#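 1 nM enzyme complex + cpd, 15 min RT; start with Ub-Rho 150nM final; kinetic fluorescence ex 480/em 540, 6 reads q60 s. Buffer 50mM HEPES pH 7.8, 0.5mM EDTA, 0.1 mg/ml BSA, 1mM TCEP, 0.01% Tween-20.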
# USP2a inh: qHTS Assay for Inhibitors of Ubiquitin-specific Protease USP2a Using CHOP2 as the Reporter; 0.01% of 330,000 active; AID 463254, 2010; USP2 core, Ub-CHOP2 coupled fluorogenic reporter, 485/531; Potency, µM (series often up to 38.3 µM), for inactives: top-dose activity change, negative = inhibition, most hits filed as inhibitors; Ubiquitin carboxyl-terminal hydrolase 2 (Homo sapiens), O75604;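 also: potency is read from the fitted curve at half-maximal effect; plate controls were DMSO wells for no effect and full inhibition by NEM control for full effect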
#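 USP2 core (10nM final) preincubated 30min RT with compound in 20mM Tris-HCl pH 8.0, 2mM CaCl2, 2mM beta-mercaptoethanol, 0.05% CHAPS; 25nM Ub-CHOP2 plus 25nM reporter substrate added, fluorescence (Ex485/Em531) read after 60min.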
# PI5P4K alpha inh: qHTS for Inhibitors of phosphatidylinositol 5-phosphate 4-kinase (PI5P4K); Phosphatidylinositol 5-phosphate 4-kinase type-2 alpha (Homo sapiens), P48426; PI5P4Kalpha enzyme, ADP-Glo luminescence, 60 min; active compounds read low; max response, %; 1.2% of 330,000 active; AID 652105, 2013; active = max response of -50% or lower; inconclusive = between -30% and -50%; inactive = -30% or higher; also: value at the top dose of about 77 µM
#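 ADP-Glo luminescence end-point after a 60 min room-temperature kinase reaction. PI5P4Kalpha and substrate in HEPES pH 7.4 buffer with EGTA, 0.1% CHAPS and 5% DMSO; ATP at 5 microM final.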
# Starred values were filed as active, the others as inactive; ? = inconclusive; nt = no result given; [ ] = another dose, or the depositor's remark. This is a sample that favours compounds with a hit; in the whole collection about 3.3% have one here. Unless noted, calls follow the shape of the dose curve; as a rule, active = well fitted curve in the direction sought with a large enough effect; inconclusive = small, poorly fitted or top-dose-only effect, or another doubt; inactive = no such curve, though single readings can be large; an effect the other way counts as inactive or inconclusive. Unless noted, % is scaled to controls: 0 for no effect and ±100 for the full control effect.
SMILES,WRN inhibitor,PLK1 PBD inh,USP1-UAF1 inh,USP2a inh,PI5P4K alpha inh
N=C1SCC(=O)N1c1ccccc1Cl,12.6%,-16.5%,-16.0%,3.5%,-8.7
CC1CCN(C(=O)CSc2nc3ccccc3nc2Cc2ccccc2)CC1,nt,nt,-18.0%,nt,nt
CCOc1ccc(-c2cn(-c3ccccc3OC)c(=S)[nH]2)cc1,-4.7%,?,-11.8%,0.6%,-26.2
COc1ccc(NC(=O)N(Cc2ccco2)C2CCN(C(C)=O)CC2)c(OC)c1,nt,nt,3.1%,nt,nt
COc1ccc(C=C2C=C(C(C)(C)C)C(=O)C(C(C)(C)C)=C2)cc1OC,-8.4%,29.9µM*,-34.8%,1.6%,0.1
CCOc1ccc(N2CC(C(=O)OCC(=O)c3ccc(OC)cc3)CC2=O)cc1 (centres undefined),-5.1%,29.9µM*,-5.4%,1.1%,-0.9
COc1cccc(C(=O)NC(=S)Nc2ccc3c4c(cccc24)CC3)c1,-8.9%,-5.4%,-4.5%,0.4%,0.5
CCOC(=O)c1c(NC(=O)CSc2cn(CCNC(=O)c3ccc(OC)c(OC)c3)c3ccccc23)sc2c1CCCC2,nt,nt,-23.7%,nt,nt
O=C(CSc1nnc(CNC(=O)c2ccco2)o1)Nc1ccccc1F,5.8%,21.2µM*,-10.5%,0.3%,-5.3
CCc1nnc(NS(=O)(=O)c2ccc(NC(=S)NC(=O)/C=C/c3ccc(C(C)C)cc3)cc2)s1,89.1µM*,21.2µM*,25.1µM*,-25.2%,nt
NC(=O)CC(NC(=S)NCc1ccccc1)C(=O)O (centres undefined),0.4%,21.2µM*,-10.6%,1.0%,-4.2
Cn1c(=O)[nH]c(=O)c2c1[nH]c(=S)n2CCCc1ccccc1,8.8%,29.9µM*,-3.0%,-0.2%,-52.1*
O=C(NCc1ccccc1Cl)C(=O)NCC(c1ccco1)S(=O)(=O)c1cccs1 (centres undefined),nt,nt,-15.6%,nt,nt
COc1ccc(S(=O)(=O)Nc2ccccc2C(=O)NCc2ccco2)cc1,-8.9%,10.6µM*,-10.1%,1.4%,-20.1
O=C(CS(=O)(=O)Cc1ccccc1)N1CCN(Cc2ccc3c(c2)OCO3)CC1,12.1%,26.7µM*,-11.6%,1.4%,-21.0
CCn1cc2nc(SCC(=O)Nc3ccccc3C(F)(F)F)n(Cc3ccc(C)cc3)c(=O)c2n1,nt,nt,-14.1%,nt,nt
Cn1c(O)c(N=NC(=O)c2ccccc2O)c2ccccc21,-21.7%[57.1 µM],3.36µM*,-15.5%,-0.3%,?
O=C(CN1C(=O)CSc2ccccc21)Nc1ccc2c(c1)OCCO2,-3.2%,26.7µM*,-10.8%,1.2%,nt
CCc1ccc2occ(CC(=O)Nc3ccccc3C(F)(F)F)c2c1,nt,nt,-7.0%,nt,nt
Cc1nc(N2CCOCC2)[nH]c(=O)c1[N+](=O)[O-],3.0%,-12.7%,-6.2%,-0.2%,-9.0
CN(C)S(=O)(=O)c1ccc2nnn(O)c2c1,-1.3%,10.6µM*,-5.9%,11.3%,?
S=C1SCN(Cc2ccccc2)CN1Cc1ccccc1,-1.4%,-0.4%,-17.2%,-9.6%,7.7
Cc1cc(C(=O)OCC(=O)NC2CCCCC2C)c2ccccc2n1 (centres undefined),-2.8%,-11.2%,-21.8%,3.3%,-2.1
COc1ccc(NC(=S)NC(NC(=O)C(C)C)C(Cl)(Cl)Cl)c([N+](=O)[O-])c1 (centres undefined),-9.6%,26.7µM*,2.2%,-0.8%,-24.3
Oc1cc(Nc2ccc(N3CCCCC3)cc2)cc2cccnc12,nt,nt,nt,0.8%,nt
SMILES,WRN inhibitor,PLK1 PBD inh,USP1-UAF1 inh,USP2a inh,PI5P4K alpha inh
CC1=Nc2ccccc2/C1=C\c1nc(-c2ccc(C(F)(F)F)cc2)oc1O,?,-8.1%,12.6µM*,5.4%,nt
Cn1c(SCC(=O)NNC(=O)Cc2ccccc2)nnc1-c1ccc(Cl)cc1,-1.1%,-12.9%,2.2%,-1.1%,3.8
O=[N+]([O-])c1cc(S(=O)(=O)Nc2cccc(C(F)(F)F)c2)ccc1-n1nnc2ccccc21,-2.6%,26.7µM*,-19.8%,-0.9%,10.7
COc1ccc(C(=O)COC(=O)C2CCC(=O)N2)cc1 (centres undefined),-3.4%,-4.3%,-5.2%,1.1%,1.0
S=c1[nH]nc2ccc3ccccc3n12,3.7%,?,nt,nt,-60.8*
Cc1sc2ncnc(Nc3ccccc3)c2c1C,-3.1%,26.7µM*,-18.5%,2.4%,-18.9
CC1(OC(=O)C2CCCC2)C(=O)C=C2C=C(c3ccsc3)N(CC3CC3)C=C2C1=O (centres undefined),2.4%,-28.7%,?,-5.7%,-1.7
COc1ccc(NS(=O)(=O)c2ccc(N3CCOCC3)c(NC(=O)c3ccccc3Cl)c2)cc1,-4.4%,2.6%,-3.0%,-2.1%,-4.0
COc1ccc(/C=C2\SC(=S)N(CCC(=O)Nc3ccccc3C(=O)O)C2=O)cc1,-15.6%[11.6 µM],?,-17.6%,-0.3%,-8.0
C/C=C\C=C/C(=O)Nc1cccc(C2=NOC3(C2)C[C@@H](C(N)=O)N(C(=O)/C=C/CC)C3)c1 (some centres undefined),?,?,4.1%,0.0%,-64.9*
Cc1cc(C)c(Nc2cc(S(=O)(=O)O)c(N)c3c2C(=O)c2ccccc2C3=O)c(C)c1,56.2µM*,23.8µM*,?,-28.4%,-61.3*
CCCC(=O)NC(=S)Nc1cccc(NC(=O)c2ccc(Cl)cc2Cl)c1,0.7%,26.7µM*,-19.1%,1.0%,-20.8
CCOC(=O)CCN(c1ccccc1)S(=O)(=O)c1cc(-c2cc(C)no2)ccc1C,nt,nt,-19.7%,nt,nt
Cn1ccnc1SCC(=O)Nc1cc(Cl)ccc1Cl,nt,nt,-16.1%,nt,nt
CN(C)c1ccc(C(=O)C=Cc2ccc([N+](=O)[O-])cc2)cc1,-3.0%,-0.2%,?,nt,1.9
CC(C)(C)c1ccc(-c2nnc3sc(-c4ccccn4)nn23)cc1,-0.1%,21.2µM*,-19.0%,-0.7%,?
CN(C)c1ccc(/C=C/C(=O)c2ccc(O)cc2)cc1,-1.7%,63.7%,25.1µM*,nt,-10.7
CC(C)(CCC(=S)N1CCOCC1)C1CCCCC1,-8.4%[57.1 µM],11.9µM*,-10.5%,-4.6%,2.6
Cc1nn(C)c(C(=O)Sc2cccc(Cl)c2)c1[N+](=O)[O-],?,4.23µM*,-24.5%,-1.0%,3.3
COc1ccc(CNC(=O)Cn2c(=O)nc(-c3ccccc3F)c3cc(Cl)ccc32)cc1,nt,nt,-9.1%,nt,nt
O=C(Cn1c2ccccc2c(=O)c2ccccc21)Nc1cccc(F)c1,-1.2%,10.6µM*,-15.8%,4.9%,-24.1
Cc1ccc(CNC(=O)CN2C(=O)CCn3nc(-c4ccccc4)cc32)cc1,nt,nt,2.4%,nt,nt
